From PubChem
The list is not random: actives were taken first. Their share in the collection is about 19%.
TGFb inhibitor – TGF-b pathway inhibition. HepG2 CAGA-GFP TGF-b/SMAD3 reporter, GFP fluorescence, 18 h; TGF-beta stimulated, 500 pg/mL final. Potency, µM (highest dose often 46.1 µM), without a hit: at the top dose activity, negative = inhibition, hits mostly inhibitors. actives 1.2% (n = 410,000); note: potency is the fitted concentration of half-maximal effect; % is set by controls: 0 for no effect and ±100 for the full control effect; nearly all actives have a fitted effect of over 65% in size
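Per well, imaged GFP fluorescence of HEPG2 CAGA-GFP cells gives the signal; cells get compound, then TGF-beta (500 pg/mL final), 18 h at 37 degrees C; %Activity versus -TGF-beta and +DMSO controls.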
S-ASM inh – human S-ASM enzyme inhibition; P17405; placental ASM, HMU-PC fluorogenic substrate, 60 min; Potency, µM (highest dose often 57.5 µM), for inactives: top-dose activity change, negative = inhibition, actives largely listed as inhibitors; actives 0.006% (n = 340,000); AID 504937; note: potency is the fitted concentration of half-maximal effect
Target sequence (P17405 47-631 limits assumed): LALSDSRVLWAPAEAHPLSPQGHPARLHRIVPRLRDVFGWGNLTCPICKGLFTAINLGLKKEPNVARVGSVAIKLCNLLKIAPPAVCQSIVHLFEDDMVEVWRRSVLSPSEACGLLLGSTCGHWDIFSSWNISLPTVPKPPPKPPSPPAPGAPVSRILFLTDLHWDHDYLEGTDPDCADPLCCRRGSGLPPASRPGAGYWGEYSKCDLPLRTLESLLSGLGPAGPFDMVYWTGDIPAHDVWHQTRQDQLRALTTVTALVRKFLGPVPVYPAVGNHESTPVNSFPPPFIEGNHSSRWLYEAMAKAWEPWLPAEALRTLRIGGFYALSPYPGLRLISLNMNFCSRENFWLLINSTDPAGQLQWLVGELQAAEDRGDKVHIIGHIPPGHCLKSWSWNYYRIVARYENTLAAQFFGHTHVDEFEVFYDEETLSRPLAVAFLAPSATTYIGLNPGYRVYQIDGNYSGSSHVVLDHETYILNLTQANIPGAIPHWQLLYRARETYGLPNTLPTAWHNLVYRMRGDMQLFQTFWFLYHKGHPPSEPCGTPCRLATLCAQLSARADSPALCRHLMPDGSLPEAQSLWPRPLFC
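qHTS format. ASM enzyme prepared from human placenta hydrolyses the fluorogenic substrate HMU-PC0 (9 uM final) over 60 min at 37 °C after a 10 min compound preincubation.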
DT40 TDP1 CPT – growth inhibition of DT40 Tdp1-/-;hTDP1 cells with camptothecin (screen for TDP1 inhibitors); AID 686979; chicken DT40 Tdp1-/-;hTDP1 cells + 20 nM CPT, ATP luminescence, 48 h; actives 12% (n = 420,000); Potency, µM (titrated, usually from 46.2 µM), for the others: at the highest dose activity change, negative = growth inhibition, most hits filed as inhibitors; note: potency is the fitted concentration of half-maximal effect; % is set by controls: 0 for no effect and ±100 for the full control effect; nearly all actives have a fitted effect of over 55% in size
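Cell growth measured by CellTiter-Glo luminescence after a minimum 48 h, 37 C compound exposure with 20 nM CPT in Tdp1-knockout DT40 cells stably expressing hTDP1, seeded 400/well; qHTS titration format.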
TDP1 cell noCPT – qHTS for Inhibitors of human tyrosyl-DNA phosphodiesterase 1 (TDP1): qHTS in cells in absence of CPT | DT40 Tdp1-/- hTDP1 cells, no CPT, ATP luminescence, 48 h | Potency, µM (series often up to 46.2 µM), inactives show at the highest dose activity change, negative = growth inhibition, most hits filed as inhibitors | actives 15% (n = 420,000) | AID 686978, 2013; note: potency is the fitted concentration of half-maximal effect; % is set by controls: 0 for no effect and ±100 for the full control effect; nearly all actives have a fitted effect of over 55% in size
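Luminescent ATP content (CellTiter-Glo) served as the growth readout. Knockout chicken DT40 cells expressing human TDP1 were exposed to compounds without camptothecin for a minimum 48 hr at 37 °C.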
HepG2 tox – HepG2 cytotoxicity, counter-screen for TGF-b inhibitors | AID 588856 | HepG2 CAGA-GFP viability, ATP luminescence, 18 h | actives 0.76% (n = 410,000) | Potency, µM (doses to about 46.1 µM), without a hit: at the highest dose activity change, negative = cytotoxicity, actives largely listed as cytotoxic; note: potency is the fitted concentration of half-maximal effect
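CellTiter-Glo luminescence gave cytotoxicity after 18 hours at 37 degrees C. The cells were HepG2 CAGA-GFP in 1% FBS DMEM, stimulated with 500 pg/mL TGF-beta after compound addition. %Activity was normalised to no-cell wells (complete cell-killing) and DMSO (no toxicity), and curves were fitted and classified.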
IL1B secr inh – blocks inflammasome-driven IL-1 beta release. activity change, % at 57.5 µM. THP-1 LPS/ATP IL-1B secretion, AlphaLISA, 16 h; stronger effect = lower value. actives 4.7% (n = 360,000); in the data active = activity change below about -50%; inconclusive = mostly about -30% to -49%; note: % is set by controls: 0 for no effect and ±100 for the full control effect
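THP-1 cells pretreated 1 hr with compounds (up to 57.5 uM final), then stimulated with LPS (250 ng/mL final) plus ATP (1.25 mM final); secreted IL-1B measured by AlphaLISA after 16 hr, decreased signal indicating inhibition.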
Active calls of the source: *; i = inactive; ? = inconclusive; nt = no result shown. Unless noted, calls come from the whole dose curve; as a rule, active = well fitted curve in the direction sought with a large enough effect; inconclusive = small, poorly fitted or top-dose-only effect, or another doubt; inactive = no such curve, though single readings can be large; an effect the other way counts as inactive or inconclusive.

SMILES	TGFb inhibitor	S-ASM inh	DT40 TDP1 CPT	TDP1 cell noCPT	HepG2 tox	IL1B secr inh
CN(C)S(=O)(=O)c1cccc(NC(=O)CC23CC4CC(CC(C4)C2)C3)c1	0%	-2%	23µM*	21µM*	-3%	3
COc1ccccc1NC(=O)CSc1nc2ncccc2[nH]1	-1%	2%	-7%	-14%	-3%	7
CCN(c1ccccc1)S(=O)(=O)c1ccc(OC)c(NC(=O)C2=NN(c3ccccc3)C(=O)CC2)c1	0%	2%	-18%	-27%	-15%	42
COc1ccccc1NS(=O)(=O)c1cccc(NC(=O)c2cc3ccccc3oc2=O)c1	7%	5%	?	18µM*	-4%	22
CCn1c(-c2ccccc2O)n[nH]c1=S	2%	-1%	-27%	-8%	2%	21
Cc1ccc(Cl)cc1N1C(=O)CC(C)(C)CC1=O	30%	2%	-15%	-12%	-1%	5
CCc1nc(OCCN(CC)CC)c2oc3ccccc3c2n1	0%	5%	-11%	-10%	-25%	-25
Nc1nnc(SCC(=O)OCC(=O)c2ccccc2)s1	0%	2%	4%	-1%	4%	22
COc1ccc(/C=N/NC(=S)Nc2cc(S(=O)(=O)N3CCOCC3)ccc2N2CCOCC2)cc1O	?	-18%	9.2µM*	?	-30%	0
O=S(=O)(c1ccc2c(c1)CCCC2)N1CCN(c2nc(-c3ccccc3)nc3ccccc23)CC1	5%	nt	10µM*	10µM*	4%	nt
O=C(Nc1cnn(Cc2ccc(Cl)cc2)c1)c1ccc([N+](=O)[O-])cc1	-3%	-10%	?	?	-11%	?
CCCCS/C(=C(/C#N)C(N)=O)c1cc2c([nH]1)CCCC2	0%	-16%	21µM*	?	-13%	-66*
Cc1c(Cl)cccc1NC(=O)c1cccc(NC(=O)N2CCSc3ncccc32)c1	0%	nt	?	?	-20%	nt
COc1ccc(NC(=O)CC2C(=O)N(c3cccc(C)c3)C(=O)N2Cc2cccnc2)cc1 (stereo not given)	-10%	nt	?	-18%	-8%	nt
CC(C)c1ccc(OCC(=O)NC2=NCCS2)cc1	6%	5%	-25%	?	17%	-18
CCCCCCCCCNC(=O)[C@H](NC(=O)COc1ccccc1)[C@@H]1NC(C(=O)OC)C(C)(C)S1 (stereo not given in full)	11µM*	-14%	?	?	-6%	6
Cc1ccc(S(=O)(=O)C(CNC(=O)c2ccc(F)c(F)c2)c2ccco2)cc1 (stereo not given)	-15%	nt	16µM*	?	-4%	nt
O=C(COc1ccccc1)Nc1nc(-c2cccnc2)cs1	5%	1%	?	?	-5%	21
COc1ccc(CCNC(=O)C(=O)c2cn(CC(=O)N3CCCC3)c3ccccc23)cc1OC	2%	nt	-9%	21µM*	-8%	-30
CC(C)(CN1CCc2ccccc2C1)NS(=O)(=O)c1ccc(Cl)cc1	-25%	4%	?	?	1%	48
O=C(O)c1ccccc1-c1ccccc1C(=O)NCc1ccccc1F	3%	2%	9%	5%	1%	15
C=CCNC(=O)C1CCN(c2ccc(S(=O)(=O)N3CCOCC3)cc2[N+](=O)[O-])CC1	-15%	0%	-3%	?	-1%	22
CN(C(=O)Cc1c[nH]c2ccccc12)C(C(=O)Nc1ccc2c(c1)OCO2)c1ccccc1 (stereo not given)	?	-3%	-27%	?	5%	-67*
CC(=O)c1ccc(N2CCN(c3ncnc4c3cnn4-c3cc(Cl)ccc3C)CC2)cc1	-13%	nt	2.6µM*	5.8µM*	-13%	nt
COc1ccc(NC(=O)CSc2nnc(-c3nonc3NC(C)=O)n2-c2ccccc2)cc1	-10%	nt	?	?	2%	nt
SMILES	TGFb inhibitor	S-ASM inh	DT40 TDP1 CPT	TDP1 cell noCPT	HepG2 tox	IL1B secr inh
Cc1ccc(C(=O)N(CC(C)C)c2nc3ccccc3s2)o1	-16%	-2%	?	?	-18%	51
Cc1cccc(NC(=O)CN2CCN(CC(=O)Nc3ccc(-c4ccccc4)cc3)CC2)c1C	-6%	-1%	?	?	-7%	-10
O=C(Cc1ccc(Cl)cc1Cl)Nc1ccncc1Cl	-2%	-2%	5.2µM*	1.8µM*	-9%	-25
O=C(Nc1ccc2c(c1)OCO2)C1Cc2c(-c3ccncc3)ccnc2O1 (stereo not given)	20%	nt	-16%	?	-10%	-15
COCC(=O)Nc1ccc2c(c1)[C@@H]1C[C@H](CC(=O)NCc3cccc(F)c3)O[C@@H](CO)[C@@H]1O2	40%	nt	-23%	-19%	-3%	9
Cc1ccc(NC(=O)C2C3CCC(O3)C2C(=O)O)c(Br)c1 (stereo not given)	-1%	-4%	7%	9%	1%	36
Cc1cc(C)c2cc(C(=O)N3CCN(c4ncccc4C(F)(F)F)CC3)[nH]c2c1	0%	-12%	?	15µM*	-6%	-20
COCCNC(=O)/C(C#N)=C/c1ccccc1Br	3%	1%	15µM*	16µM*	-15%	?
O=C(C1CCN(S(=O)(=O)c2cccc3nsnc23)CC1)N1CCn2c1nc1ccccc12	-29%	-8%	?	16µM*	-8%	17
COc1ccccc1N1CCN(CC(=O)Nc2ccc(Cl)c(C(F)(F)F)c2)CC1	?	-3%	21µM*	?	-11%	-10
Nc1nnc(SCC(=O)Nc2ccc(N3CCOCC3)c(Cl)c2)s1	20%	-1%	18µM*	12µM*	28%	i
Cc1ccccc1OCCC(=O)OCC(=O)N1CCN(S(=O)(=O)c2ccc(Cl)cc2)CC1	0%	-1%	-12%	-26%	0%	12
CCOc1cc(CNCC(O)c2ccccc2)cc(Cl)c1OC (stereo not given)	0%	4%	?	-23%	-22%	0
